The subject of the test is Trypanosoma brucei. Description: Trypanosoma brucei 72 hour study. It counts as functional, organism-based. On the set-up: scale not given: in the data most compounds retested in dose-response had high values.

The structures appear in SMILES notation. The whole screen tested about 66,000 compounds, of which about 960 (1.5%) showed an effect of 50% or more. For the sample, strong results were picked, then their nearest neighbours and some compounds at random.

Consider `Cc1ccc(S(=O)(=O)NCC(C)(C)N)c(F)c1.Cl`, for which, for the setting “30 µM, 30.03 µM”, the “Percent Effect” value is on record as -16.31%.

In the case of `Cc1cc(Oc2ccccc2F)nc(C2CCCCN2)n1.Cl.Cl` (centres undefined), the “Percent Effect” value (30.3 µM, […]) was -25.86%.

`Cc1nn(C)c(N(C)C)c1CNC1CCc2c(Cl)cccc21.Cl` (centres undefined): the “Percent Effect” value (30.3 µM, […]) worked out at 17.67%.

For the compound `CN(Cc1cn2c(n1)CN(C(=O)CC1CC1)CC2)Cc1ccco1.O=C(O)C(F)(F)F`, under “30 µM, 30.03 µM”, the “Percent Effect” value is on record as 13.03%.

For `CC(C)CN1CCCC1c1ccc(C(=O)Nc2cccnc2)s1` (centres undefined), the “Percent Effect” value (30.3 µM, […]) was found to be 100.5%.

Turning to `CC(C)CN1CCCC1c1ccc(C(=O)Nc2cc[nH]n2)s1` (centres undefined), the “Percent Effect” value (30.3 µM, […]) is listed as 23.5%.

As for `CC(C)CN1CCCC1c1ccc(C(=O)Nc2cn(C)nn2)s1` (centres undefined), the “Percent Effect” value (30.3 µM, […]) turned out to be 0.1891%.

On to `CC(C)CN1CCCC1c1ccc(C(=O)Nc2ccc3[nH]nnc3c2)s1` (centres undefined), for which the “Percent Effect” value (30.3 µM, […]) was 85.03%.

For `CCc1nnc(NC(=O)c2ccc(C3CCCN3CC(C)C)s2)s1` (centres undefined), the “Percent Effect” value (30.3 µM, […]) is listed as -0.9926%.

Consider `Cc1cnc(NC(=O)c2ccc(C3CCCN3CC(C)C)s2)s1` (centres undefined), for which, where the note is “30.3 µM, […]”, the “Percent Effect” value stood at 0.4974%.

Turning to `COCCN(C)C[C@@H]1CN(C(=O)c2ccc3c(c2)OCO3)C[C@@H]1CO`, the “Percent Effect” value (30 µM, 30.03 µM) is -13.62%.

With `CC(C)Cc1nc(OCC(N)=O)c(C#N)c2c1CCCC2`, the “Percent Effect” value (30 µM, 30.03 µM) is reported as -29.84%.

Take `CCS(=O)(=O)N1CCN(Cc2ccncc2)c2nc(C)ccc2C1.O=C(O)C(F)(F)F.O=C(O)C(F)(F)F`: the “Percent Effect” value (30 µM, 30.03 µM) turned out to be 13.64%.

On to `COc1ccc2c(c1)OCC(C(=O)NCc1nc3c(s1)CCCC3)C2` (centres undefined), for which the “Percent Effect” value (30 µM, 30.03 µM) is recorded as -46.37%.

For the compound `COc1cccc2c1OCC(C(=O)NCc1nc3c(s1)CCCC3)C2` (centres undefined), the “Percent Effect” value (30 µM, 30.03 µM) stood at 60.51%.

With `COc1cccc2c1OCC(C(=O)NCCc1nc3c(s1)CCC3)C2` (centres undefined), the “Percent Effect” value (30 µM, 30.03 µM) was -23.46%.

For the compound `Cc1ccc2c(c1)C(NC(=O)N(C)C)CC21CCN(C(C)C)CC1.O=C(O)C(F)(F)F` (centres undefined), under “30.3 µM, […]”, the “Percent Effect” value is -8.347%.

With `COCCN1CCC2(CC1)CC(NC(=O)C(C)C)c1ccccc1O2.O=C(O)C(F)(F)F` (centres undefined), the “Percent Effect” value (30.3 µM, […]) is listed as 3.771%.

`CC(NCc1ccc(OCC(N)=O)cc1)c1ccc(Cl)c(Cl)c1.Cl` (centres undefined): under “30.3 µM, […]”, the “Percent Effect” value is given as 16.7%.

Turning to `CC(NCc1ccc(OCC(N)=O)cc1)c1ccc2c(c1)CCCC2` (centres undefined), the “Percent Effect” value (30.3 µM, […]) was 58.39%.

On to `CC(NCc1ccc(OCC(N)=O)cc1)c1ccc(Cl)cc1.Cl` (centres undefined), for which the “Percent Effect” value (30.3 µM, […]) is reported as -11.6%.

Turning to `O=C(O)C(F)(F)F.O=C(O)C(F)(F)F.O=C(O)C(F)(F)F.c1ccc(CN2CCc3nnc(COc4ccccn4)n3CC2)nc1`, under “30 µM, 30.03 µM”, the “Percent Effect” value came out at 1.272%.

On to `Cc1ccc(CN2CCn3c(C(=O)N(C)C)cnc3C2)s1.O=C(O)C(F)(F)F`, for which the “Percent Effect” value (30 µM, 30.03 µM) was -2.366%.

Consider `CCCn1c(C)c(CC(=O)N[C@H](C)C(=O)OC)c2c1CC(C)(C)CC2=O`, for which the “Percent Effect” value (30 µM, 30.03 µM) came to 85.29%.

Turning to `CCCn1c(C)c(CC(=O)NC)c2c1CC(C)(C)CC2=O`, under “30 µM, 30.03 µM”, the “Percent Effect” value is recorded as 24.04%.

`CCCn1c(C)c(CC(=O)NC(C)CO)c2c1CC(C)(C)CC2=O` (centres undefined): where the note is “30 µM, 30.03 µM”, the “Percent Effect” value is listed as -12.97%.

Take `c1cc(N2CCOCC(Cc3ccc4[nH]ccc4c3)C2)ncn1` (centres undefined): the “Percent Effect” value (30.3 µM, […]) is on record as -4.218%.

Turning to `Cc1cc(N2CCOCC(Cc3ccc4[nH]ccc4c3)C2)ncn1` (centres undefined), the “Percent Effect” value (30.3 µM, […]) stood at 12.74%.

On to `Nc1cc(N2CCOCC(Cc3ccc4[nH]ccc4c3)C2)ncn1` (centres undefined), for which the “Percent Effect” value (30.3 µM, […]) is listed as 67.68%.

As to `O=C(CC1CC2(CCN(CC3CC3)CC2)Oc2ccccc21)NC1CC1.O=C(O)C(F)(F)F` (centres undefined), where the note is “30.3 µM, […]”, the “Percent Effect” value was 11.6%.

Turning to `CCC[C@H]1CN(S(=O)(=O)N(C)Cc2ccccc2)C[C@@H]1N`, under “30 µM, 30.03 µM”, the “Percent Effect” value was 8.364%.

Take `CCOCc1ccccc1NC(=O)NC1CCN(C2CCCC2)C1` (centres undefined): the “Percent Effect” value (30.3 µM, […]) is given as 99.06%.

For the compound `CCOCc1ccccc1NC(=O)NC1CCN(c2ccccc2)C1` (centres undefined), the “Percent Effect” value (30.3 µM, […]) stood at 12.17%.

`CCOCc1ccccc1NC(=O)NC1CCN(CC(F)(F)F)C1` (centres undefined): the “Percent Effect” value (30.3 µM, […]) amounted to 8.993%.

For `CN1CCCC(c2ccnc(C(=O)NCC3CC3)c2)C1` (centres undefined), the “Percent Effect” value (30.3 µM, […]) was -15.86%.

`Cn1cc(CN2CCCC3(CCCCN3S(C)(=O)=O)C2)cn1.O=C(O)C(F)(F)F` (centres undefined): the “Percent Effect” value (30 µM, 30.03 µM) is -25.71%.

For `Cc1cccc(-c2nc(N)nc3c2CN(C(=O)c2ccncn2)C3C)c1` (centres undefined), under “30.3 µM, […]”, the “Percent Effect” value was -0.8654%.

`COCC(=O)N1Cc2c(-c3cccc(C)c3)nc(N)nc2C1C` (centres undefined): where the note is “30.3 µM, […]”, the “Percent Effect” value was -11.02%.

`Cc1cccc(-c2nc(N)nc3c2CN(C(=O)c2cc(C)n[nH]2)C3C)c1` (centres undefined): for the setting “30.3 µM, […]”, the “Percent Effect” value is given as 90.24%.

Take `c1csc(CCNc2nc(-c3ccncc3)nc3c2CCNCC3)c1`: the “Percent Effect” value (30.3 µM, […]) was determined as 104%.

For `Cc1ccc(CCNc2nc(-c3ccncc3)nc3c2CCNCC3)o1`, the “Percent Effect” value (30.3 µM, […]) is listed as -212%.

With `COCCNc1nc2c(c(NCCc3cccs3)n1)CCNCC2`, the “Percent Effect” value (30 µM, 30.03 µM) is -24.48%.

`O=C(C1CCC1)N1CCO[C@H]2[C@H](OCCCn3cccn3)CC[C@@H]21.O=C(O)C(F)(F)F`: the “Percent Effect” value (30.3 µM, […]) is -14.88%.

On to `CCc1nc(C)sc1CN1CCc2[nH]nc(-c3ccc(F)c(F)c3)c2C1`, for which, for the setting “30.3 µM, […]”, the “Percent Effect” value was found to be 9.305%.

In the case of `CC(C)c1nnsc1CN1CCc2[nH]nc(-c3ccc(Cl)cc3)c2C1`, the “Percent Effect” value (30.3 µM, […]) was 100.2%.

For the compound `CC(C)c1nnsc1CN1CCc2[nH]nc(-c3ccc(F)c(F)c3)c2C1`, the “Percent Effect” value (30.3 µM, […]) is 8.442%.

Turning to `Cn1nc(N2CCCC(C(=O)Nc3nc4ccccc4s3)C2)ccc1=O` (centres undefined), under “30 µM, 30.03 µM”, the “Percent Effect” value is on record as -10.15%.

For the compound `Cc1nc(COC[C@@H]2CCC[C@@]23CN(C)CCO3)cs1.O=C(O)C(F)(F)F`, the “Percent Effect” value (30 µM, 30.03 µM) is listed as 42.28%.

With `CCc1nnsc1C(=O)NC1CCN(CCOc2ccc(Br)cc2)CC1`, the “Percent Effect” value (30.3 µM, […]) is recorded as 50.82%.

(Values after ChEMBL document CHEMBL3988442, “University of Dundee, Small-Polar-MMV Screening Library” (2021).)
